# Screens as filed in PubChem.
# Hits are enriched below; roughly 7% of the tested compounds scored in any of these assays.
# ADAM10 inh – ADAM10 inhibition, QFRET primary screen | O14672 | recombinant ADAM10, EDANS/DABCYL FRET peptide cleavage, 3 h | inhibition, % at 7 µM | 0.62% of 370,000 active;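 active = inhibition above a per-campaign cutoff equal to the mean of compounds falling between control-based bounds plus 3 SD, cut at about 20% in these data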;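 also: 0% = DMSO wells while the 100% control is not disclosed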
# Target sequence (O14672 214-748 limits assumed): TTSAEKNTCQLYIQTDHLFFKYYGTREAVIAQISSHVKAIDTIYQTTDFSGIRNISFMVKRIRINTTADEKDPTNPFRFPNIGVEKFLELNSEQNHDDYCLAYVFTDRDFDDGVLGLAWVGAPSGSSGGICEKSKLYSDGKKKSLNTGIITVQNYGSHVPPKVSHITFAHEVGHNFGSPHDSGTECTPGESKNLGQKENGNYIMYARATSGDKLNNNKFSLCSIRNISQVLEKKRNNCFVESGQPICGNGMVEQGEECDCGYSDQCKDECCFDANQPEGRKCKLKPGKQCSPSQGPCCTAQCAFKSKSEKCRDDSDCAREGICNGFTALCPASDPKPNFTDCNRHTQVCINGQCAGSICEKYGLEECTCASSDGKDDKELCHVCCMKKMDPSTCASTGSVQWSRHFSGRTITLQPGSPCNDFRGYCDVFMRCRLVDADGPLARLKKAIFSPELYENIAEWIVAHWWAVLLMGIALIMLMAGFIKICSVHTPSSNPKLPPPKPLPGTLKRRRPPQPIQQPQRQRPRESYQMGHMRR
# rCAG binder-1 – binds r(CAG) RNA repeats | 1.3% of 370,000 active | inhibition, % at 3 µM | r(CAG) RNA repeat, TO-PRO-1 dye displacement fluorescence;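 active = inhibition above the plate cutoff, the mean of all test compounds on that plate plus 3 SD, cut at about 35% in these data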;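 also: 0% = DMSO alone and 100% = 100 µM mitoxantrone as full dye displacement; higher means more dye released from RNA so lower well fluorescence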
# ADAM17 inh – inhibits human ADAM17; P78536; 0.83% of 370,000 active; inhibition, % at 6.95 µM; recombinant ADAM17, EDANS/DABCYL FRET peptide cleavage;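 active = inhibition above the mean of compounds lying between control limits plus 3 SD, set per campaign, cut at about 8.5% in these data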;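 also: 0% = DMSO-only wells as the low control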
# AHR activator – human AHR activation; AHR-responsive luciferase reporter cells, luminescence; activation, % at 5 µM; 2.5% of 320,000 active; in the data active = activation above about 47%;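 also: 0% = vehicle wells and 100% = reference agonist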
# NR3A LBD binder – modulators (binders) of human NR3A ligand-binding domain. NR3A LBD differential scanning fluorimetry, Tm shift; 0% = protein alone, 100% = glycine-bound protein. AID 1259313. Tm shift relative to glycine control, % at 25 µM. 2.5% of 340,000 active;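 active = melting temperature shift of at least 10% of the positive control shift, at one fixed dose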
# KLK7 zymogen act – proKLK7 (human) activation, primary screen; P49862; purified proKLK7, EDANS-DABCYL substrate fluorescence; 100% is mature enzyme control, 0% vehicle; activation, % at 7 µM; 0.9% of 370,000 active;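 active = activation above the mean of all tested compounds plus 3 SD, computed per campaign excluding outliers beyond control limits, cut at about 13% in these data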
# rCAG binder conf – r(CAG) RNA repeat binding, confirmation; shares compounds with rCAG binder-1; TO-PRO-1 dye displacement fluorescence; inhibition, % at 3 µM; 70% of 4,300 active; AID 652065;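 active = inhibition above a per-plate cutoff, the mean inhibition of sample wells plus 3 SD, cut at about 35% in these data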;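 also: loss of TO-PRO-1 fluorescence as compound displaces dye from 1x1 AA loop RNA; 0% = DMSO only wells and 100% = 100 µM mitoxantrone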
# DNA CAG counter – counter-screen for rCAG RNA binders: DNA CAG dye complex inhibitors; inhibition, % at 3 µM; shares compounds with rCAG binder-1; 94% of 4,300 active; d(CAG) DNA oligo TO-PRO-1 dye displacement, fluorescence;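 active = inhibition above its plate's cutoff, the mean test-well inhibition plus 3 SD, cut at about 4.8% in these data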;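 also: 0% = DNA dye mix with DMSO and 100% = 100 µM mitoxantrone; hits displace the dye from DNA and so lower well fluorescence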
# dCAG dye DR – DNA CAG dye complex inhibition, dose response counter-screen; shares compounds with rCAG binder-1; DNA CAG/GTC duplex TO-PRO-1 dye displacement fluorescence; IC50, µM; 20% of 250 active; AID 686960; in the data active = IC50 below about 10 µM
# dCAG TOPRO ctr – inhibits DNA CAG/GTC TO-PRO-1 complex, rCAG binder counter-screen. shares compounds with rCAG binder-1. d(CAG) DNA duplex TO-PRO-1 dye displacement, fluorescence. IC50, µM. 80% of 30 active
# rCAG binder-2 – molecules binding r(CAG) RNA repeats, late stage dose response; r(CAG) RNA TO-PRO-1 dye displacement, fluorescence; 100% of 30 active; shares compounds with rCAG binder-1; IC50, µM
# Active calls of the source: *; i = inactive; · = no result shown. Unless noted, no rule for the calls is given here.
SMILES,ADAM10 inh,rCAG binder-1,ADAM17 inh,AHR activator,NR3A LBD binder,KLK7 zymogen act,rCAG binder conf,DNA CAG counter,others
Cc1nn(-c2ccccc2)c2sc(C(=O)NCC3CCCO3)cc12 (stereo not given),-102,1,-26,·,·,1,·,·,
Cc1noc(C)c1COC(=O)c1ccccc1NC(=O)c1ccco1,-2,-3,-5,-3,-2,1,·,·,
O=C(O)c1cccc(NC(=O)c2ccc(CN3C(=O)c4ccccc4C3=O)cc2)c1,0,16,-3,1,-1,-1,·,·,
CC(C)CNC(=O)OCc1cn(Cc2cccc(F)c2)nn1,-5,-1,-1,·,·,0,·,·,
Cc1ccc(/C=C(\CCC(=O)O)c2nc3ccccc3s2)cc1[N+](=O)[O-],2,49*,-1,1,2,0,65*,25*,
O=C(O)COc1ccccc1/C=N/NC(=O)COc1ccc(-c2ccccc2)cc1,0,66*,-8,68*,0,0,64*,22*,
CC(=O)c1sc(NS(=O)(=O)c2ccc(C)cc2)nc1-c1ccccc1,16,42*,0,3,-16,0,34,7.5*,
COC(=O)c1c(C)[nH]c(C)c1-c1ccc(C)cc1,-5,43*,-6,2,3,0,2,1,
COC(=O)[C@]12C[C@H](CC(=O)NCCC(C)C)C(=O)N(Cc3cccc4ccccc34)C1=C[C@H](C1CCCC1)O[C@@H]2C,16,6,5,·,·,0,·,·,
CC(=O)c1cccc(NC(=O)CC2S/C(=N/N=C/c3ccccc3)NC2=O)c1 (stereo not given),2,18,0,5,-8,0,·,·,
COc1cc(NS(=O)(=O)c2ccc(NC(=S)NC(=O)C3CCCC3)cc2)nc(OC)n1,10,45*,-2,4,-2,0,33,10*,
O=C(Nc1ccccc1)Nc1nnc(Cc2ccc(F)cc2)s1,-1,36*,0,29,-4,0,11,12*,
Cc1ccc2c(c1)c1ccc3c(c1n2C)C(=O)C=CC3=O,-38,51*,-14,·,-7,0,13,9.6*,
COc1ccc(CN(C)S(=O)(=O)c2nnc(NC(=O)c3cccc(C)c3)s2)cc1OC,1,67*,0,4,2,1,53*,17*,
Cc1ccc(NC(=O)CN2C(=O)S/C(=C/c3ccc(O)c([N+](=O)[O-])c3)C2=O)cc1C,3,94*,1,·,7,0,80*,46*,
COc1ccccc1C1C(C(=O)c2ccc(C)o2)=C(O)C(=O)N1c1cc(C)on1 (stereo not given),-9,8,-4,0,-3,1,·,·,
CN(C)CCNC(=O)c1coc(=O)c(Br)c1,i,3,-207,-1,1,-6,·,·,
O=c1[nH][nH]c2cc(=O)n(-c3cccc(C(F)(F)F)c3)nc12,2,59*,4,-2,-6,0,48*,17*,
COc1cccc(CN(C)CC(=O)Nc2ccccc2C(C)C)c1,13,-9,0,-3,0,1,·,·,
COc1ccc(CN(C)S(=O)(=O)c2nnc(NC(=O)c3cccc(F)c3)s2)cc1,-2,41*,-3,-3,7,1,64*,25*,
O=C(CSc1ccsc1[N+](=O)[O-])Nc1cc(F)ccc1F,0,38*,0,·,9,0,15,11*,
Cc1ccc(-c2c(C(=O)NCC(C)C)oc(=O)c3ccccc23)cc1,-6,-3,-1,·,·,0,·,·,
O=C(Nc1ccc2c(c1)OCO2)c1ccc(Cl)cc1Cl,-1,-2,1,8,1,0,·,·,
Cc1cc(OCc2nn[nH]n2)c2c(C)c(Cc3ccccc3)c(=O)oc2c1,i,50*,-240,0,-10,-15,50*,13*,
COc1c2c(nc3occc13)C(CC=C(C)C)(OC)C(=O)C=C2 (stereo not given),7,-4,-2,27,0,0,·,·,
SMILES,ADAM10 inh,rCAG binder-1,ADAM17 inh,AHR activator,NR3A LBD binder,KLK7 zymogen act,rCAG binder conf,DNA CAG counter,others
COC(=O)[C@]12CCCCC=C1N(Cc1ccc3c(c1)OCO3)C(=O)[C@H](CC(=O)NCC13CC4CC(CC(C4)C1)C3)C2,12,7,5,·,·,0,·,·,
CCOC(=O)C1=C(C)N=c2s/c(=C/c3ccc(OCC(=O)O)cc3)c(=O)n2C1c1ccc(OC)cc1OC (stereo not given),9,20,2,1,-1,-6,·,·,
O=c1nc(-c2ccccc2)cc(-c2ccccc2)[nH]1,i,0,-102,9,-2,6,·,·,
O=c1cc(CSc2ccc(Cl)cc2)[nH]c2[nH]n(-c3ccccc3)c(=O)c12,9,56*,2,0,1,0,36*,13*,
Cc1cc(Cl)ccc1OC(C)C(=O)Nc1ccc(S(=O)(=O)Nc2cnc3ccccc3n2)cc1 (stereo not given),-31,80*,-16,4,14*,0,90*,57*,
Cc1c(OC(C(=O)O)c2ccccc2)ccc2c1oc(=O)c1ccccc12 (stereo not given),i,36*,-467,0,-1,-1,48*,14*,
COc1ccc(C2CC(c3cccs3)=NN2S(C)(=O)=O)cc1 (stereo not given),4,-2,-1,6,-1,0,·,·,
